SKKanGAS inh – inhibitors of SKKanGAS S. pyogenes growth in kanamycin (SK-promoter or general growth effect) | BacTiter-Glo, 6 h | inhibition, % at 7.5 µM | 300,000 compounds, 1.3% hits;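 active means mean replicate score, as percent of positive control median, at least 50; inconclusive means mean below 50 but one replicate at or above 50; inactive means mean and every replicate below 50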;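 further: strain carries kanamycin resistance gene driven by streptokinase promoter and grows in 40 µg/ml kanamycin; loss of luminescence reflects streptokinase promoter inhibition or plain growth inhibition; 0% = median of DMSO wells and 100% = positive control at its reference dose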
tim23-1 inh – growth inhibitors of tim23-1 mutant yeast | S. cerevisiae tim23-1 growth, BacTiter-Glo luminescence, 24 h | inhibition, % at 20 µM | 330,000 compounds, 1.3% hits;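 active means growth inhibition of the mutant yeast at or above 50%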;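 further: temperature-sensitive mutant grown at 25 °C; plate controls were DMSO-treated mutant yeast for no effect and medium wells lacking yeast for full effect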
PfHsp90 yeast 2 – inhibits growth of yeast expressing Plasmodium falciparum Hsp90 | AID 504621 | S. cerevisiae expressing PfHsp90, BacTiter-Glo ATP, 48 h; yeast lacking PDR1 and PDR3 efflux regulators | 310,000 compounds, 0.32% hits | inhibition, % at 9.4 µM;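 active means every replicate shows inhibition above about 80%, whatever the replicate mean, limit read from the data; inconclusive means mean inhibition reaches the set limit but some replicate falls short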;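 further: 0% = DMSO neutral controls and 100% = 20 µM radicicol positive controls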
V-ATPase pHluor – yeast V-ATPase proton transport regulation by pHLuorin. S. cerevisiae, pHLuorin cytosolic pH fluorescence. response, % at 10 µM. 350,000 compounds, 0.37% hits. AID 504577; in the data active means response mostly above about 7.3%, no sharp cut-off; inactive means mostly below about 5.4%; further: actives read high
TIM10 inh – TIM10 yeast growth inhibition; 330,000 compounds, 1.4% hits; inhibition, % at 10 µM; S. cerevisiae TIM10 strain growth, BacTiter-Glo luminescence, 24 h;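 active means inhibition of 40% or more at the single tested concentration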;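 further: wild-type TIM10 isogenic control strain grown at permissive 25 °C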
tim10-1 inh – inhibits growth of tim10-1 mutant yeast; S. cerevisiae tim10-1 ts strain growth, BacTiter-Glo, 24 h; 330,000 compounds, 2.2% hits; inhibition, % at 20 µM;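 active means inhibition of at least 40%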;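 further: mutant grown at 25 °C; 0% = DMSO wells with yeast and 100% = wells holding no yeast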
Numbers without * were called inactive. The list is not random: actives were taken first. Their share in the collection is about 4.6%.

For CC(C)(C)[C@H]1C=C(C(=O)O)O[C@@H](OCc2ccc(CO)cc2)C1 the results were SKKanGAS inh 0, tim23-1 inh 12, PfHsp90 yeast 2 -32, V-ATPase pHluor 1, TIM10 inh -4 and tim10-1 inh 8.
O=C(Cc1cccc(NC(=O)C2CCCN(C(=O)C3CCC3)C2)c1)Nc1cccc(C(=O)N2CCCC2)c1 (stereo not drawn) was read as tim23-1 inh 9, PfHsp90 yeast 2 13, V-ATPase pHluor 3, TIM10 inh 0 and tim10-1 inh -8.
Cc1ccc(-c2cc(C(=O)Nc3sc4c(c3C(=O)NCc3ccco3)CCC4)[nH]n2)c(O)c1 was read as SKKanGAS inh 11, tim23-1 inh 4, PfHsp90 yeast 2 -9, V-ATPase pHluor 0, TIM10 inh 13 and tim10-1 inh -1.
Cc1onc(-c2ccccc2)c1C(=O)NNC(=S)NC(=O)/C=C/c1ccccc1 was read as SKKanGAS inh 51*, tim23-1 inh 31, PfHsp90 yeast 2 1, V-ATPase pHluor -4, TIM10 inh -4 and tim10-1 inh 0.
For CC(C)c1ccc(/C=C/C(=O)N2CCOCC2)cc1 the results were SKKanGAS inh -5, tim23-1 inh 11, PfHsp90 yeast 2 13, V-ATPase pHluor -2, TIM10 inh 19 and tim10-1 inh 15.
Screening O=C(c1ccc(Oc2ccc(C(F)(F)F)cn2)cc1)N1CCN(c2ccccc2)CC1 returned SKKanGAS inh 2, tim23-1 inh 33, PfHsp90 yeast 2 -11, V-ATPase pHluor 3, TIM10 inh 25 and tim10-1 inh 35.
Screening CN(CCOc1ccccc1)S(=O)(=O)c1ccc2oc3ccccc3c2c1 returned SKKanGAS inh 2, tim23-1 inh -9, PfHsp90 yeast 2 -17, V-ATPase pHluor 2, TIM10 inh 11 and tim10-1 inh 11.
`O=c1[nH]c2ccc(Cl)cc2c(-c2ccccc2)c1N1CCN(c2ccccn2)CC1` gave SKKanGAS inh 84*, tim23-1 inh 42, PfHsp90 yeast 2 -48, V-ATPase pHluor 2, TIM10 inh 14 and tim10-1 inh 5.
O=C(Nc1ccccc1F)NC1CCCCCCC1 was read as SKKanGAS inh 50*, tim23-1 inh 29, PfHsp90 yeast 2 7, V-ATPase pHluor -2, TIM10 inh 12 and tim10-1 inh 23.
`COc1ccc2nc(-n3c(O)c(C4=c5ccccc5=NC4=O)[nH]c3=S)sc2c1` gave SKKanGAS inh 104*, PfHsp90 yeast 2 -8 and V-ATPase pHluor -8.
`CC(C)OC(=O)CSc1nc2c(c(C3CC=CCC3)c1C#N)CCC2` (stereo not drawn) gave SKKanGAS inh -4, tim23-1 inh 32, PfHsp90 yeast 2 -11, V-ATPase pHluor -5, TIM10 inh 28 and tim10-1 inh 25.
`Cc1ccc(SCC(=O)OC(C)C(=O)NCc2ccccc2)cc1` (stereo not drawn) gave SKKanGAS inh 17, tim23-1 inh 9, PfHsp90 yeast 2 -12, V-ATPase pHluor -4, TIM10 inh -2 and tim10-1 inh 22.
`O=C(CSc1nnc(-c2ccccc2)n1-c1ccccc1)c1ccc[nH]1` gave SKKanGAS inh 4, tim23-1 inh 17, PfHsp90 yeast 2 -7, V-ATPase pHluor 0, TIM10 inh 26 and tim10-1 inh 15.
For CCOC(=O)C1CCN(C(=O)c2ccc(C)o2)CC1 the results were tim23-1 inh 18, PfHsp90 yeast 2 10, V-ATPase pHluor 0, TIM10 inh -6 and tim10-1 inh 12.
For COC(=O)[C@]1(Cc2ccccc2)N[C@H](CN(C)S(=O)(=O)c2ccc(-c3ccccc3)cc2)[C@@H]2C(=O)N(C)C(=O)[C@@H]21 the results were tim23-1 inh 4, PfHsp90 yeast 2 -11, V-ATPase pHluor -2, TIM10 inh 7 and tim10-1 inh 3.
`O=C(NNC(=S)NC(=O)c1cccs1)c1ccc(NC(=O)c2ccccc2)cc1` gave SKKanGAS inh 92*, tim23-1 inh -1, PfHsp90 yeast 2 -9, V-ATPase pHluor 1, TIM10 inh 16 and tim10-1 inh 1.
`CCCN1CCc2c(sc(NC(=O)c3ccc(S(=O)(=O)N4CCN(C(=O)OCC)CC4)cc3)c2C(N)=O)C1` gave SKKanGAS inh 57*, tim23-1 inh 6, PfHsp90 yeast 2 -4, V-ATPase pHluor -2, TIM10 inh 2 and tim10-1 inh 3.
For COc1cccc(NC(=O)C(c2ccccc2)N2CCN(CC(=O)N3CCOCC3)CC2)c1 (stereo not drawn) the results were tim23-1 inh 23, PfHsp90 yeast 2 9, V-ATPase pHluor 1, TIM10 inh 10 and tim10-1 inh -1.
`Cc1ccc(C)n1-c1sc2c(c1C#N)CCC(C)C2` (stereo not drawn) gave SKKanGAS inh 62*, tim23-1 inh 23, PfHsp90 yeast 2 -1, V-ATPase pHluor -4, TIM10 inh 2 and tim10-1 inh 30.
`C=C(C)COc1ccc(-c2[nH]ncc2Oc2ccccc2OCC)c(O)c1` gave SKKanGAS inh 77*, tim23-1 inh 16, PfHsp90 yeast 2 -23, V-ATPase pHluor 2, TIM10 inh -6 and tim10-1 inh 30.

From PubChem BioAssay
